Source: PubChem BioAssay
Active and inactive are the calls of the source.

Key:
[1] = test system: Plasmodium falciparum Sir2 (PF13_0152, Sir2A); experiment: Plasmodium falciparum Sir2A binding compounds – biochemical, small-molecule microarray, 635 nm fluorescence, primary screen (AID 1098); conditions: fluorescence 635 nm, higher = more signal;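 further: score merges spot fluorescence intensity with its signal-to-noise ratio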
[2] = probe aDKK1 binding to arrayed compounds – biochemical, biotinylated probe, 635/667 nm fluorescence, primary screen (AID 1099); conditions: small-molecule microarray, higher = more signal;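 further: score merges 667nm spot fluorescence with signal to noise across triplicate slides; reference of the scale not given here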
[3] = probe aCHRDL2 binding to arrayed compounds – biochemical, biotinylated probe, 635/667 nm fluorescence, primary screen (AID 1100); conditions: small-molecule microarray, higher = more signal
[4] = change in splice reporter luminescence, either direction, cell-based, HEK293, spliceosome inhibition project, primary screen (AID 1101); conditions: HEK293 splicing luciferase reporter, 24 h, higher = more signal, called active from +8 up or from −8 down;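 further: HEK293 cells carrying a splicing-competent luciferase reporter gene; test concentration not given here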
[5] = biological target: Fibroblast growth factor 10 (Homo sapiens) (UniProt O15520); experiment: compounds binding fibroblast growth factor 10 – biochemical, small-molecule microarray, 635 nm fluorescence, primary screen (AID 1102); conditions: FGF10 binding, fluorescence 635 nm, higher = more signal
Sequence of Fibroblast growth factor 10 (Homo sapiens) (O15520 whole entry, looked up): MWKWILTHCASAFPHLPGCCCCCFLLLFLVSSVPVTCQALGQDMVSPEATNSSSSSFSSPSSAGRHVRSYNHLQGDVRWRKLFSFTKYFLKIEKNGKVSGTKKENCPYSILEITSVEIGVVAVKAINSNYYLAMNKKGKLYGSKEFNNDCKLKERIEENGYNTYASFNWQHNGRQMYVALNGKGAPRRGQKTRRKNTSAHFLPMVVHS

[6] = test system: glycogen synthase kinase-3 (GSK3A per assay name; protocol says GSK3B); experiment: compounds binding glycogen synthase kinase-3 – biochemical, small-molecule microarray, 635 nm fluorescence, GSK3A, primary screen (AID 1103); conditions: fluorescence 635 nm, higher = more signal; further: the record names both GSK3A and GSK3B
[7] = biological target: Epidermal growth factor receptor (Homo sapiens) (UniProt P00533); experiment: compounds binding epidermal growth factor receptor – biochemical, small-molecule microarray, 635 nm fluorescence, primary screen (AID 1104); conditions: EGFR binding, higher = more signal;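 further: score merges 667 nm emission intensity with spot signal to noise over triplicate slides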
Sequence of Epidermal growth factor receptor (Homo sapiens) (P00533 whole entry, looked up): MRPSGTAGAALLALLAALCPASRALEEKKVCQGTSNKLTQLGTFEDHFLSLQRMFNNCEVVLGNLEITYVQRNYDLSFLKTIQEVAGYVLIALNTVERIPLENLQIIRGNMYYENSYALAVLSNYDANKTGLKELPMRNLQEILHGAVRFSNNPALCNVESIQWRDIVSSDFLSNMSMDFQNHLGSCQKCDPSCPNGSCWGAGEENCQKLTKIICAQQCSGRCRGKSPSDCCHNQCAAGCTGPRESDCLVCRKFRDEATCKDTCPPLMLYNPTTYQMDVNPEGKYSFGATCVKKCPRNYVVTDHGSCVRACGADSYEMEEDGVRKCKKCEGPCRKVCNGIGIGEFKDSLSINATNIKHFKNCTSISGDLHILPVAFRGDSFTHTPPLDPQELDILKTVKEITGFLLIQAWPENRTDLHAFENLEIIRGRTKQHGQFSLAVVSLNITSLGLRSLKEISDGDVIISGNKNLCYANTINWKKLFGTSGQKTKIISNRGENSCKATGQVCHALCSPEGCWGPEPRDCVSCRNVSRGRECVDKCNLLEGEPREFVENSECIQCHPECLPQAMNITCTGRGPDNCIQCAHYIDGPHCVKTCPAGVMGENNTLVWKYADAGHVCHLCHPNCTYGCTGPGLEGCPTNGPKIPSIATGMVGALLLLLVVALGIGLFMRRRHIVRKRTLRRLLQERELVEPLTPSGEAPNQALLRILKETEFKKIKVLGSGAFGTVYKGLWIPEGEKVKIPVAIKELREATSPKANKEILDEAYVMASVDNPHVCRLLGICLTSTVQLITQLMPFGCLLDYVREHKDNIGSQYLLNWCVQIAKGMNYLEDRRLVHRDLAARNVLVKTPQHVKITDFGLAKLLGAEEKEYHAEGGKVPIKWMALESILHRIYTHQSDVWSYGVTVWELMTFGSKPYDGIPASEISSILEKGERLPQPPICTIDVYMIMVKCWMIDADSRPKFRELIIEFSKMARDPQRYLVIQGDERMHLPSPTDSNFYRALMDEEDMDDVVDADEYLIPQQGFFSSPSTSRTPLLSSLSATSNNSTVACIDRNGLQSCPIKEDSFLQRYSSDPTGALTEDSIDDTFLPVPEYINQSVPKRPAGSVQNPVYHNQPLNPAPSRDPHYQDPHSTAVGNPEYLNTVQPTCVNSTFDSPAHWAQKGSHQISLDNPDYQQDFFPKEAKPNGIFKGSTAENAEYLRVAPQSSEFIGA

[8] = biological target: Follistatin-related protein 3 (Homo sapiens) (UniProt O95633); experiment: compounds binding follistatin-related protein 3 – biochemical, small-molecule microarray, 635 nm fluorescence, primary screen (AID 1105); conditions: FSTL3 binding, higher = more signal;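 further: score merges emission near 667 nm and signal to noise per printed spot across three slides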
Sequence of Follistatin-related protein 3 (Homo sapiens) (O95633 whole entry, looked up): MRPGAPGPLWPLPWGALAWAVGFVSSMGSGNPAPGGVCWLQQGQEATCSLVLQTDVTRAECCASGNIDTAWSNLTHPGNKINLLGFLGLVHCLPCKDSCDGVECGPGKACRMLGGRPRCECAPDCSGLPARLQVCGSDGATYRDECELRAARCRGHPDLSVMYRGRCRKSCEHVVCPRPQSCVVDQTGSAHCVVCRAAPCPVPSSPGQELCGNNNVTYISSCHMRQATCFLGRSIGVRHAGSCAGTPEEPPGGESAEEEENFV

[9] = biological target: Dickkopf-related protein 1 (Homo sapiens) (UniProt O94907); experiment: small molecules binding DKK1 protein – biochemical, small-molecule microarray, 635 nm fluorescence scan, primary screen (AID 1106); conditions: higher = more signal;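 further: score merges emission near 667 nm with signal to noise over three replicate slides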
Sequence of Dickkopf-related protein 1 (Homo sapiens) (O94907 whole entry, looked up): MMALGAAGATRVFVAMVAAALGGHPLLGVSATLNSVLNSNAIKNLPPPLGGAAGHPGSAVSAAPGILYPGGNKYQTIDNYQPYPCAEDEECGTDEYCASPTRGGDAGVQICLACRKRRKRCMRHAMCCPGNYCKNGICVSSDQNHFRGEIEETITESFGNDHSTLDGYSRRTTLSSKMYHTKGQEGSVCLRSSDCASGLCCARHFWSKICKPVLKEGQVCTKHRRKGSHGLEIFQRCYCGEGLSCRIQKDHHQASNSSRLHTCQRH

[10] = test system: Inhibin beta A chain (activin A); experiment: small molecules binding activin A – biochemical, small-molecule microarray, 635 nm fluorescence scan, primary screen (AID 1107); conditions: INHBA, higher = more signal;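 further: mouse activin A protein probed at 4.33 µg/mL on printed slides; score merges bound-protein fluorescence near 667 nm with spot signal-to-noise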

`COc1cc2c(cc1O)C(c1cccs1)N(Cc1cccc(OC(F)(F)F)c1)CC2` (stereo not given) showed a composite z-score [1] of 1.77, a composite z-score [2] of -0.293 and a composite z-score [3] of 0.154. The z-score [4] was 0.965 (inactive), the composite z-score [5] was -0.153 and the composite z-score [6] was -0.0228. The composite z-score [7] was -0.0017, the composite z-score [8] was 0.105 and the composite z-score [9] was -0.183. It also gave a composite z-score [10] of 1.41.

`C=C(/C(=C/C[C@H](OC(=O)c1ccncc1)c1ccc(OCCO)cc1)c1cc(C(=O)OC)ccc1OC)C(C)C` showed a composite z-score [1] of 0.569, a composite z-score [2] of 0.031 and a composite z-score [3] of 0.244. The z-score [4] was -0.821 (inactive), the composite z-score [5] was 1.42 and the composite z-score [6] was -0.534. It also gave a composite z-score [7] of -0.114, a composite z-score [8] of 0.487 and a composite z-score [9] of 0.178. It also gave a composite z-score [10] of 1.13.

In the case of `C=CCC(OC(C)=O)[C@@H]1[C@@H](N(Cc2ccc(-c3cccc(C(F)(F)F)c3)o2)C(=O)c2cccc3ccccc23)c2cc(OCCCO)ccc2N1C(=O)Cc1ccc2ccccc2c1` (stereo not given in full), the composite z-score [1] is reported as 0.25, the composite z-score [2] is reported as 0.102 and the composite z-score [3] is reported as 0.291. The z-score [4] was -0.896 (inactive), the composite z-score [5] was 0.0246 and the composite z-score [6] was -1.07. It also gave a composite z-score [7] of -0.352, a composite z-score [8] of 0.117 and a composite z-score [9] of -0.282. It also gave a composite z-score [10] of 0.95.

For `COC(=O)[C@]1(Cc2ccccc2)N=C(c2ccc(OCCCO)cc2)O[C@@H]1c1ccccc1N=[N+]=[N-]`, the composite z-score [1] was 1.54, the composite z-score [2] was 0.124 and the composite z-score [3] was 0.527. The z-score [4] was -1.56 (inactive), the composite z-score [5] was 0.79 and the composite z-score [6] was 0.519. The composite z-score [7] was -0.0527, the composite z-score [8] was 0.257 and the composite z-score [9] was -0.0949. The composite z-score [10] was 0.796.

With `CN(C)C(=O)[C@]1(Cc2ccccc2)N=C(c2ccc(OCCCO)cc2)O[C@@H]1c1ccccc1N=[N+]=[N-]` the composite z-score [1] was 0.684, the composite z-score [2] was 0.74 and the composite z-score [3] was 1.05. For the same compound, the z-score [4] was -0.968 (inactive), the composite z-score [5] was 1.5 and the composite z-score [6] was 1.3. It also gave a composite z-score [7] of 0.382, a composite z-score [8] of 0.817 and a composite z-score [9] of 0.173. For the same compound, the composite z-score [10] was 1.25.

Work on `COCCOC(=O)N1C(=O)[C@@]2(c3cc(C#CC4(O)CCCCCC4)ccc31)[C@H](C(=O)Nc1nc3ccccc3s1)[C@H]1C(=O)O[C@H](c3ccccc3)[C@H](c3ccccc3)N1[C@@H]2c1ccc(OCCO)cc1` yielded a composite z-score [1] of 1.28, a composite z-score [2] of 0.0895 and a composite z-score [3] of 0.0903. For the same compound, the z-score [4] was -0.426 (inactive), the composite z-score [5] was 1.25 and the composite z-score [6] was 1.3. The composite z-score [7] was 0.583, the composite z-score [8] was 1.37 and the composite z-score [9] was 0.84. It also gave a composite z-score [10] of 0.8.

Compound `C#CCN1[C@H](/C=C/C2CC2)[C@H](Cc2ccccc2)OC(=O)[C@@H]1Cc1ccccc1` has a composite z-score [1] of 1.16, a composite z-score [2] of -0.411 and a composite z-score [3] of -0.507. For the same compound, the z-score [4] was 0.23 (inactive), the composite z-score [5] was 0.294 and the composite z-score [6] was 0.109. It also gave a composite z-score [7] of 0.323, a composite z-score [8] of 0.326 and a composite z-score [9] of 0.428. For the same compound, the composite z-score [10] was 0.849.

For `COC(=O)[C@@]1(Cc2ccc(F)cc2)[C@H]2c3cc(C(=O)N(C)C)n(Cc4cc(C)n(C)n4)c3C[C@H]2CN1C(=O)c1ccccc1`, the composite z-score [1] was 1.16, the composite z-score [2] was 1.2 and the composite z-score [3] was 1.19. For the same compound, the z-score [4] was -1.99 (inactive), the composite z-score [5] was 1.17 and the composite z-score [6] was 0.716. It also gave a composite z-score [7] of -0.0733, a composite z-score [8] of 0.386 and a composite z-score [9] of 0.0455. The composite z-score [10] was 0.609.

For `COc1ccc([C@H]2OC[C@@H]3CCC(=O)N32)cc1`, the composite z-score [1] was 0.178, the composite z-score [2] was -0.235 and the composite z-score [3] was -0.374. The z-score [4] was -0.00375 (inactive), the composite z-score [5] was 0.66 and the composite z-score [6] was 1.17. For the same compound, the composite z-score [7] was 0.339, the composite z-score [8] was 0.954 and the composite z-score [9] was 0.294. It also gave a composite z-score [10] of 0.0892.

In the case of `O=C1[C@H]2C=C(Br)[C@H](C[C@@H]2OCCCCCCO)[C@@]12CO2`, the composite z-score [1] is reported as 1.21, the composite z-score [2] is reported as -0.142 and the composite z-score [3] is reported as -0.0272. For the same compound, the z-score [4] was 0.428 (inactive), the composite z-score [5] was -0.117 and the composite z-score [6] was -0.363. The composite z-score [7] was -0.0491, the composite z-score [8] was -0.154 and the composite z-score [9] was -0.0712. It also gave a composite z-score [10] of 1.61.

`COc1ccc([Si](C)(C)[C@@H]2[C@@H](CCO)O[C@]3(C(=O)N(Cc4cccc(N5CCOC5=O)c4)c4ccccc43)[C@H]2C)cc1` gave a composite z-score [1] of 0.75, a composite z-score [2] of 0.644 and a composite z-score [3] of 0.246. For the same compound, the z-score [4] was -0.871 (inactive), the composite z-score [5] was 0.415 and the composite z-score [6] was 0.67. It also gave a composite z-score [7] of 0.0548, a composite z-score [8] of 0.648 and a composite z-score [9] of 0.405. The composite z-score [10] was 0.593.

Compound `COCCOC(=O)N1C(=O)[C@@]2(c3cc(C#CC4=CCCCC4)ccc31)[C@H](C(N)=O)[C@H]1C(=O)O[C@H](c3ccccc3)[C@H](c3ccccc3)N1[C@@H]2c1ccc(O)cc1` has a composite z-score [1] of 1.61, a composite z-score [2] of 0.0331 and a composite z-score [3] of 0.275. The z-score [4] was -1.18 (inactive), the composite z-score [5] was 1.15 and the composite z-score [6] was 0.96. It also gave a composite z-score [7] of 0.586, a composite z-score [8] of 0.829 and a composite z-score [9] of 0.318. It also gave a composite z-score [10] of 0.787.

`CCCC=C(CCC)[C@@H](NS(=O)(=O)c1ccc(Cl)cc1)c1ccc(C(=O)OC)cc1` showed a composite z-score [1] of 0.456, a composite z-score [2] of 0.113 and a composite z-score [3] of -0.461. For the same compound, the z-score [4] was 0.184 (inactive), the composite z-score [5] was 0.401 and the composite z-score [6] was 0.836. The composite z-score [7] was 0.228, the composite z-score [8] was -0.445 and the composite z-score [9] was 0.291. It also gave a composite z-score [10] of 0.28.

Compound `COCCOC(=O)N1C(=O)[C@@]2(c3ccccc31)[C@H](c1ccc(OCCO)cc1)N1[C@H](c3ccccc3)[C@H](c3ccccc3)OC(=O)[C@H]1[C@@H]2C(=O)N1CCc2cc(OC)c(OC)cc2C1` has a composite z-score [1] of 1.53, a composite z-score [2] of 0.305 and a composite z-score [3] of 0.232. The z-score [4] was -1.02 (inactive), the composite z-score [5] was 1.29 and the composite z-score [6] was 1.3. It also gave a composite z-score [7] of 0.738, a composite z-score [8] of 1.42 and a composite z-score [9] of 0.476. The composite z-score [10] was 0.355.

For `CC(C)(C)OC(=O)CC[C@@]1(C(=O)N2CCCCC2)N=C(c2ccc(OCCCO)cc2)O[C@@H]1c1ccccc1`, the composite z-score [1] was 1.74, the composite z-score [2] was 0.555 and the composite z-score [3] was 0.452. The z-score [4] was 0.0826 (inactive), the composite z-score [5] was 1.46 and the composite z-score [6] was 1.3. It also gave a composite z-score [7] of 0.197, a composite z-score [8] of 0.858 and a composite z-score [9] of -0.219. It also gave a composite z-score [10] of 0.6.

`NCCCCCNC(=O)[C@H]1C[C@H]2C(=O)N[C@@H](Cc3ccccc3)C(=O)N2[C@H]1c1cccc(OCCO)c1` gave a composite z-score [1] of 0.0864, a composite z-score [2] of 1.15 and a composite z-score [3] of 0.942. For the same compound, the z-score [4] was -0.365 (inactive), the composite z-score [5] was -0.0314 and the composite z-score [6] was 0.213. It also gave a composite z-score [7] of 0.0441, a composite z-score [8] of 0.6 and a composite z-score [9] of 0.4. The composite z-score [10] was 1.34.

In the case of `CCCCN1CC=CC23O[C@@H]4C=CCOC(=O)[C@@H]4[C@H]2C(=O)N(CCCCCCO)[C@@H]3C1=O` (stereo not given in full), the composite z-score [1] is reported as 1.77, the composite z-score [2] is reported as 0.159 and the composite z-score [3] is reported as 0.552. For the same compound, the z-score [4] was 0.381 (inactive), the composite z-score [5] was -0.988 and the composite z-score [6] was -1. It also gave a composite z-score [7] of -1.5, a composite z-score [8] of -1.38 and a composite z-score [9] of -1.28. It also gave a composite z-score [10] of 0.65.
